Molecular target: Streptavidin (Streptomyces avidinii) (UniProt P22629)
Assay: streptavidin binders on small-molecule microarray, primary screen, artefact control for SMM compound annotation, biophysical, 635/667 nm fluorescence (AID 1147);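 note: signal reflects streptavidin binding to arrayed compounds as a control protein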
Conditions: streptavidin binding, higher = more signal

Streptavidin (Streptomyces avidinii), sequence (P22629 whole entry, looked up): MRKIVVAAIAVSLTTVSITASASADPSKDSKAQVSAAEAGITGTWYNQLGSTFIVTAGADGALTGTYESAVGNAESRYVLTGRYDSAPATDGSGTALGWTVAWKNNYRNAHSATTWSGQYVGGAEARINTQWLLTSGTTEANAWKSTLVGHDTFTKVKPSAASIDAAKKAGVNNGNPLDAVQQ

| Structure (SMILES) | composite z-score |
| --- | --- |
| CCCC[C@@H](O)C1=C(C)Cn2c(=O)n(-c3ccccc3)c(=O)n2[C@H]1CO | -0.463 |
| CCOC(=O)C[C@H]1[C@H](OC(=O)c2cc3ccccc3oc2=O)[C@@H](NC(=O)Cc2ccc(OC)cc2)c2cc(OCCCO)ccc2N1C(=O)Cc1ccc(OC)cc1 | 0.55 |
| COC(=O)C1=CC(CCCO)=CC(c2ccc(CN3CCCC3)cc2)N(C)C=C1C(=O)OC (stereo unspecified) | 0.532 |
| CCOC(=O)C[C@H]1[C@H](OC(=O)c2ccc(-c3ccccc3)cc2)[C@@H](NC(=O)c2ccc(-c3ccccc3)cc2)c2cc(OCCCO)ccc2N1C(=O)c1ccccc1 | 0.763 |
| COc1ccc(C(=O)Nc2cccc(CN3C(=O)[C@]4(O[C@H](CC(=O)N(CCO)Cc5ccccc5)[C@@H]([Si](C)(C)c5ccc(OC)cc5)[C@@H]4C)c4ccccc43)c2)cc1 | 0.127 |
| O=C(N1CCOCC1)[C@]1(CCS(=O)(=O)c2ccccc2)N=C(c2ccc(OCCCO)cc2)O[C@@H]1c1ccccc1 | 0.947 |
| CC(C)c1ccc(NN2C(C(O)c3ccccc3)C=CC3C(=O)N(c4ccccc4)C(=O)C32)cc1 (stereo unspecified) | 0.576 |
| COc1ccc([Si](C)(C)[C@H]2[C@H](CC(=O)N3CCC[C@H]3CO)O[C@@]3(C(=O)N(C)c4c(Br)cc(C)cc43)[C@@H]2C)cc1 | 3.28 |
| COCCCNC(=O)[C@]1(Cc2ccccc2N=[N+]=[N-])N=C(c2ccc(OCCCO)cc2)O[C@@H]1c1ccccc1 | 1.58 |
| [N-]=[N+]=NCc1ccccc1[C@H]1OC(c2ccc(OCCCO)cc2)=N[C@@]1(Cc1ccccc1N=[N+]=[N-])C(N)=O | 1.23 |
| C=CC[C@]1(C(=O)NCC(O)CO)N=C(c2ccc(OCCCO)cc2)O[C@H]1c1ccccc1CN=[N+]=[N-] (stereo partly specified) | 0.184 |
| C[C@]1(C(=O)NC2CC2)c2ccccc2C(=O)N(Cc2cc(F)cc(C(F)(F)F)c2)[C@H]1c1ccc(CO)cc1 | -0.827 |
| CC(C)N1CC=CC23O[C@@H]4/C=C\CCCOC(=O)C4[C@H]2C(=O)N(C(C)CO)[C@@H]3C1=O (stereo partly specified) | -0.938 |
| CCOC(=O)C[C@H]1[C@H](OC(=O)c2ccccc2-c2ccccc2)[C@@H](NC(=O)CC(C)C)c2cc(OCCCO)ccc2N1C(=O)c1ccccc1 | -0.31 |
| CN(C)CCCCNC(=O)[C@H]1C[C@H]2C(=O)N[C@@H](CCCCN(C)C)C(=O)N2[C@H]1c1ccc(O)cc1 | 0.165 |
| CC(CO)N1C(=O)[C@@H]2[C@H]3C(=O)OCC=C[C@H]3OC23C=CCN(c2ccc4ccccc4c2)C(=O)[C@@H]13 (stereo partly specified) | -1.06 |
| CC(C)N1C(=O)[C@@]2(Cc3ccccc31)c1ccccc1C(=O)N(Cc1ccccc1)[C@H]2c1ccc(CO)cc1 | -0.439 |
| CCOC(=O)C1=CC[C@@H](c2ccccc2)N(S(=O)(=O)c2ccc(C)cc2)[C@@H]1C#N | 0.814 |

| Structure (SMILES) | composite z-score |
| --- | --- |
| COc1ccc([Si](C)(C)[C@@H]2[C@@H](CC(=O)N(CCO)Cc3ccccc3)O[C@]3(C(=O)N(Cc4cccc(I)c4)c4ccccc43)[C@H]2C)cc1 | -0.196 |
| CO[C@H]1O[C@H](CO)[C@@H](OC(=O)CCc2ccccc2)[C@@H]2OC(=O)[C@@H](Cc3ccc4ccccc4c3)C/C=C/C[C@H](Cc3ccc4ccccc4c3)C(=O)O[C@@H]12 | -0.452 |
| O=C1O[C@H](c2ccccc2)[C@H](c2ccccc2)N2[C@H]1[C@@H](C(=O)O)[C@]1(C(=O)Nc3ccccc31)[C@H]2c1ccc(OCCO)cc1 | 1.08 |
| O=C1c2ccccc2[C@@]2(Cc3ccccc3N(CC(F)(F)F)C2=O)[C@H](c2ccc(CO)cc2)N1Cc1ccccc1 | 0.0298 |
| COCCCNC(=O)[C@@]1(Cc2ccccc2I)c2ccccc2C(=O)N(C2CCCCC2)[C@H]1c1ccc(CO)cc1 | -0.0972 |
| COCCOC(=O)N1C(=O)[C@@]2(c3cc(C#CC4(O)CCCCCC4)ccc31)[C@H](C(N)=O)[C@H]1C(=O)O[C@H](c3ccccc3)[C@H](c3ccccc3)N1[C@@H]2c1ccc(OCCO)cc1 | 0.84 |
| CCCNC(=O)[C@@]1(Sc2ccc(C)cc2)CC(=O)N(Cc2cc(C(F)(F)F)cc(C(F)(F)F)c2)[C@@H]1c1ccc(CO)cc1 | -1.08 |
| C=C(CCCC)/C(=C/C[C@@H](OC(C)=O)c1cccc(OCCO)c1)c1cc(C(=O)OC)ccc1OC | -0.697 |
| Cc1cccc([C@H]2C[C@H]3C(Br)=C[C@@]2(CO)C(=O)[C@]32CO2)c1 | -0.376 |
| CCCCN1CC=CC23O[C@@H]4/C=C\CCCOC(=O)C4[C@H]2C(=O)N(CCCCCCO)[C@@H]3C1=O (stereo partly specified) | -0.654 |
| C=CCNC(=O)[C@@H]1[C@H]2C(=O)O[C@H](c3ccccc3)[C@H](c3ccccc3)N2[C@H](c2ccc(OCCO)cc2)[C@@]12C(=O)N(C(=O)OCCOC)c1ccccc12 | -0.154 |
| COc1ccc(C(=O)Nc2ccc(CN3C(=O)[C@]4(O[C@H](CC(=O)N(CCO)Cc5ccccc5)[C@@H]([Si](C)(C)c5ccc(OC)cc5)[C@@H]4C)c4ccccc43)cc2)cc1 | -0.138 |
| COC(=O)Cn1c(C(=O)N(C)C)cc2c1C[C@H]1CN(C(=O)c3ccccc3)[C@@](Cc3ccccc3)(C(=O)OC)[C@@H]21 | 0.822 |
| CO[C@H]1O[C@H](CO)[C@@H](OC(=O)Nc2cccc(F)c2)[C@H](OC(=O)Nc2ccc3c(c2)OCO3)[C@@H]1OC(=O)Nc1ccc2c(c1)OCO2 | 0.438 |
| COC(=O)[C@@]1(Cc2ccc(F)cc2)[C@H]2c3cc(C(=O)N(C)C)n(Cc4cccc5ccccc45)c3C[C@H]2CN1C(=O)c1ccccc1 | 0.0609 |
| CCOC(=O)C[C@H]1[C@H](OC(=O)Cc2ccc3c(c2)OCO3)[C@@H](NC(=O)CC(C)C)c2cc(OCCCO)ccc2N1C(=O)c1ccc2ccccc2n1 | 0.23 |
| O=C1O[C@H](c2ccccc2)[C@H](c2ccccc2)N2[C@H]1[C@@H](C(=O)N1CCN(c3ncccn3)CC1)[C@]1(C(=O)Nc3ccc(C#CC4(O)CCCCCC4)cc31)[C@H]2c1ccc(O)cc1 | -0.0103 |
| COC(=O)C[C@H]1O[C@]2(C(=O)N(C)c3ccccc32)[C@@H](C)[C@@H]1[Si](C)(C)c1ccccc1 | 1.02 |
